The structures appear in SMILES notation. Calls of active or inactive are those of the source. Unless noted, no rule for the calls is given here.

Data on 13 molecules can be found in PubChem BioAssay.

For assay [1], the system named is Wnt5a (protein binding on small-molecule microarray). Put plainly: small molecules binding Wnt5a protein – biophysical, small-molecule microarray, 635/667 nm fluorescence, primary screen (AID 1142).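 Also: fluorescence read at 667 nm with signal to noise per printed feature.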 The settings on record: 635 nm fluorescence, higher = more signal.
Assay [2] in a line: ATP-based viability of Huh7 replicon cells – cell-based, CellTiter-Glo luminescence, basal, 48 h, cytotoxicity control for HCV replication inhibitor project, primary screen (AID 1143).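 Also: Huh7 hepatoma cells carrying a hepatitis C replication reporter with no stimulus; test concentration not given here.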 The note with it: higher = more signal, called active from +8 up or from −8 down. For orientation: Replicon systems follow genome replication, usually without infectious particles.
The nature of assay [3]: Pseudomonas biofilm growth suppression – PAO1 strain, BacTiter-Glo luminescence, LB-PBS, primary screen (AID 1144). The note with it: P. aeruginosa PAO1 biofilm, 12 h, higher = more signal.
Assay [4] is described as follows: basal CRE-LacZ reporter activity in PC12 – cell-based, unstimulated, primary screen (AID 1145). The settings on record: no forskolin, luminescence, 4.5 h, higher = more signal, called active from +8 up or from −8 down.
The nature of assay [5]: forskolin-driven CRE-LacZ activity in PC12 – cell-based, CRE-LacZ reporter, forskolin-stimulated, primary screen (AID 1146).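 Also: PC12 cells with 6xCRE LacZ reporter stimulated by forskolin 10 µM; beta-galactosidase reporter signal reflecting CREB driven transcription.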 The note with it: luminescence, 4.5 h, higher = more signal, called active from +8 up or from −8 down.
Assay [6] concerns the target Streptavidin (Streptomyces avidinii) (UniProt P22629). In words: compounds binding control protein streptavidin – biophysical, small-molecule microarray, 635/667 nm fluorescence, artefact control for SMM compound annotation, primary screen (AID 1147).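 Also: signal reflects streptavidin binding to arrayed compounds as a control protein.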 The note with it: higher = more signal.
Assay [7] is described as follows: probe aInhba binding on compound microarray – biochemical, small-molecule microarray, 635/667 nm fluorescence, primary screen (AID 1148).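 Also: score merges 667nm spot fluorescence with signal-to-noise for antibody binding to printed compounds.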 The note with it: higher = more signal.
Assay [8] deals with Torsin-1A (Homo sapiens) (UniProt O14656). In words: TOR1A wild-type binding on microarray – cell lysate, small-molecule microarray, lysate, 635/667 nm, primary screen (AID 1149). The settings on record: COS7 hTOR1A-WT lysate, 635 nm fluorescence, higher = more signal.
Chain of Torsin-1A (Homo sapiens) (O14656 whole entry, looked up): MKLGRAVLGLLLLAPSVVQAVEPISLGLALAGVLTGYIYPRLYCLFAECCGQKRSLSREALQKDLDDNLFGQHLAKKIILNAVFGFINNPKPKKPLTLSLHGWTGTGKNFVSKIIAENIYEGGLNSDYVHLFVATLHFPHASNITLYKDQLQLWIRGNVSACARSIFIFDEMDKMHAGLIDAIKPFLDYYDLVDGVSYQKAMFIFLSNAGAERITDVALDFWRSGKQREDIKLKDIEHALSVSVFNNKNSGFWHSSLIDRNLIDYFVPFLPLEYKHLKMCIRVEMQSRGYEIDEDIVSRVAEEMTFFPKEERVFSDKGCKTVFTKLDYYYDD
For assay [9] the target is unchanged. Put plainly: torsin A mutant lysate binding on microarrays – cell lysate, small-molecule microarray, COS7 lysate, 635/667 nm fluorescence, primary screen (AID 1150).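 Also: score pools 667 nm emission and signal to noise measuring lysate protein binding.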 The note with it: COS7 hTOR1A mutant lysate, 635 nm fluorescence, higher = more signal.
The test system of assay [10] is Sonic hedgehog protein (Shh). Put plainly: Sonic hedgehog microarray binding compounds – biochemical, small-molecule microarray, 635/667 nm fluorescence, primary screen (AID 1151).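 Also: Shh protein binding to compounds spotted on small-molecule microarray slides; score combines spot fluorescence intensity with signal-to-noise across triplicate slides.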 The settings on record: 635 nm fluorescence, higher = more signal.

Chain of Streptavidin (Streptomyces avidinii) (P22629 whole entry, looked up): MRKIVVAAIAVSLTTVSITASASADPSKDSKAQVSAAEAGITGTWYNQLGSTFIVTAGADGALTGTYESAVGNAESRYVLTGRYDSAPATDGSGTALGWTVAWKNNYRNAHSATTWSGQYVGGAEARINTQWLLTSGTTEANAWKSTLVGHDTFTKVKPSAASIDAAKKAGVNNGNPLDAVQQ

With `COc1ccc(C#Cc2ccc3c(c2)[C@]2(C(=O)N3)[C@H](C(=O)Nc3nc4ccccc4s3)[C@H]3C(=O)O[C@H](c4ccccc4)[C@H](c4ccccc4)N3[C@@H]2c2ccccc2OCCO)cc1`, the composite z-score was found to be 0.189 in [1]; 0.689 in [6]; 0.0569 in assay [7]; 0.076 in the assay with Torsin-1A (Homo sapiens) [8]; 0.0705 in the assay with Torsin-1A (Homo sapiens) [9]; 0.912 in [10]. Moreover, the z-score in assay [2] is -4.68 (inactive); in [3], -0.939 (inactive); in [4] it was -0.788 (inactive); in assay [5] it was -0.369 (inactive).

On to `C[C@]1(C(=O)O)c2ccccc2C(=O)N(Cc2ccc(OC(F)(F)F)cc2)[C@H]1c1ccc(CO)cc1`, for which the composite z-score in [1] is 0.386; in assay [6], -0.129; in [7], 0.053; in the assay with Torsin-1A (Homo sapiens) [8] it was 0.45; with Torsin-1A (Homo sapiens) [9], 0.522; in [10], -0.261. Further, the z-score in assay [2] is -0.17 (inactive); in assay [3] it was -0.526 (inactive); in assay [4], 0.118 (inactive); in assay [5] it was -0.48 (inactive).

On to `CC(C)[C@H]1NC(=O)[C@@]23C(=O)N[C@@H](Cc4ccccc4)C2[C@H](C)[C@@]2(C)O[C@H]2C3/C=C/CCC/C=C/CNC(=O)[C@H](Cc2ccccc2)NC1=O` (stereo not given in full), for which the composite z-score is -0.178 in [1]; -0.77 in assay [6]; -0.152 in assay [7]; 0.343 with Torsin-1A (Homo sapiens) [8]; 0.671 with Torsin-1A (Homo sapiens) [9]; 2.03 in [10]. Further, the z-score in assay [2] is -1.23 (inactive); in assay [3] it was 1.01 (inactive); in assay [4], 1.4 (inactive); in assay [5], -0.723 (inactive).

For `COCC1C2CC[C@H]3C(OCc4ccc(OC)cc4)OC[C@]4(C)[C@H]3C2=C(CN4C(=O)OC(C)(C)C)[C@H](C)C1COC` (stereo not given in full), the composite z-score in assay [1] was 0.261; in [6] it was 2.08; in assay [7] it was -0.321; with Torsin-1A (Homo sapiens) [8], 0.187; with Torsin-1A (Homo sapiens) [9] it was 0.255; in [10] it was 0.298. In addition, the z-score in assay [2] was -2.88 (inactive); in [3] it was 0.413 (inactive); in assay [4] it was -0.185 (inactive); in assay [5], -0.0287 (inactive).

In the case of `COCCOC(=O)N1C(=O)[C@@]2(c3cc(C#CCNC(N)=O)ccc31)[C@H](c1ccc(O)cc1)N1[C@H](c3ccccc3)[C@H](c3ccccc3)OC(=O)[C@H]1[C@@H]2C(=O)N1CCN(c2ncccn2)CC1`, the composite z-score in assay [1] was 0.0474; in [6], 0.374; in assay [7] it was -0.0898; with Torsin-1A (Homo sapiens) [8], 0.652; with Torsin-1A (Homo sapiens) [9], 0.747; in [10] it was 0.905. Moreover, the z-score in assay [2] was 0.259 (inactive); in assay [3] it was -0.648 (inactive); in [4], -0.589 (inactive); in assay [5], -0.249 (inactive).

`COCCCNC(=O)[C@@]1(Sc2ccc(C)cc2)CC(=O)N(Cc2ccccc2Cl)[C@@H]1c1ccc(CO)cc1I`: the composite z-score in assay [1] was -0.509; in [6], -0.768; in assay [7], -0.128; with Torsin-1A (Homo sapiens) [8] it was -1.03; with Torsin-1A (Homo sapiens) [9], -0.213; in assay [10] it was -0.519. Moreover, the z-score was -1.35 (inactive) in assay [2], 0.241 (inactive) in [3], -0.168 (inactive) in [4] and 1.68 (inactive) in [5].

Take `COc1cc(NN2C(C(O)c3cc(OC)c(OC)c(OC)c3)C=CC3C(=O)N(c4ccccc4)C(=O)C32)cc(OC)c1OC` (stereo not given): the composite z-score in assay [1] was 0.582; in assay [6], 1.8; in assay [7], 0.867; with Torsin-1A (Homo sapiens) [8], -0.152; with Torsin-1A (Homo sapiens) [9], 0.816; in assay [10], -0.317. The z-score is -2.99 (inactive) in [2], -0.24 (inactive) in assay [3], 0.243 (inactive) in [4] and -0.0967 (inactive) in assay [5].

Consider `[N-]=[N+]=Nc1ccccc1C[C@@]1(C(=O)O)N=C(c2ccc(OCCCO)cc2)O[C@@H]1c1ccccc1N=[N+]=[N-]`, for which the composite z-score in assay [1] is -0.166; in assay [6], 1.96; in [7] it was 0.151; with Torsin-1A (Homo sapiens) [8] it was 0.0274; with Torsin-1A (Homo sapiens) [9] it was 0.286; in [10], -0.744. The z-score was -1.92 (inactive) in assay [2], 0.0288 (inactive) in assay [3], 2.09 (inactive) in [4] and -0.333 (inactive) in assay [5].

Take `Cc1ccc(C(C)CC(O)C2C=CC3C(=O)N(c4ccccc4)C(=O)C3N2Nc2ccc(C#N)cc2)o1` (stereo not given): the composite z-score in [1] is 0.303; in [6], 1.1; in assay [7], 0.027; with Torsin-1A (Homo sapiens) [8] it was 0.279; in the assay with Torsin-1A (Homo sapiens) [9], 0.443; in [10] it was 0.218. The z-score in assay [2] was -1.18 (inactive); in [3] it was -0.194 (inactive); in assay [4], -0.333 (inactive); in assay [5], -0.306 (inactive).

As to `COC(=O)[C@@]1(Cc2ccc(F)cc2)[C@H]2c3cc(C(=O)N4CCCC4)n(CC4CC4)c3C[C@H]2CN1C(=O)c1ccccc1`, the composite z-score came to 0.0479 in assay [1]; 1.86 in [6]; 0.74 in [7]; 0.111 with Torsin-1A (Homo sapiens) [8]; 1.03 in the assay with Torsin-1A (Homo sapiens) [9]; 0.377 in assay [10]. For the same molecule, the z-score in [2] is -2.61 (inactive); in assay [3], 0.197 (inactive); in assay [4] it was 0.972 (inactive); in assay [5], -0.451 (inactive).

Take `Cc1cccc([C@H]2C[C@H]3C(Br)=C[C@@H]2C(=O)[C@]32CO2)c1`: the composite z-score is -0.258 in assay [1]; -0.221 in assay [6]; -0.239 in assay [7]; 0.397 with Torsin-1A (Homo sapiens) [8]; -1.21 in the assay with Torsin-1A (Homo sapiens) [9]; -0.198 in assay [10]. Besides, the z-score is -0.687 (inactive) in assay [2], 0.185 (inactive) in assay [3], 0.854 (inactive) in assay [4] and 2.63 (inactive) in [5].

For the molecule `C[C@]1(C(=O)NCC(F)(F)F)c2ccccc2C(=O)N(Cc2ccccc2)[C@H]1c1ccc(CO)cc1`, the composite z-score in assay [1] was -0.398; in assay [6], -0.726; in assay [7] it was -0.0719; in the assay with Torsin-1A (Homo sapiens) [8], -0.938; with Torsin-1A (Homo sapiens) [9], 0.808; in [10], -1.32. Moreover, the z-score in assay [2] is -1.48 (inactive); in assay [3] it was -0.0817 (inactive); in [4] it was -0.179 (inactive); in assay [5], 0.112 (inactive).

With `O=C1C[C@@](C(=O)NCc2ccccc2)(c2ccc([N+](=O)[O-])cc2)[C@@H](c2ccc(CO)cc2I)N1CC12CC3CC(CC(C3)C1)C2`, the composite z-score in assay [1] was 0.77; in assay [6], 0.0117; in assay [7], -0.246; in the assay with Torsin-1A (Homo sapiens) [8], 0.585; with Torsin-1A (Homo sapiens) [9] it was 0.825; in assay [10], 2.06. Besides, the z-score in assay [2] was -5.74 (inactive); in assay [3], -1.67 (inactive); in [4], -0.709 (inactive); in assay [5] it was -0.038 (inactive).
